Source: ChEMBL document CHEMBL4513216, “Probing the Open Global Health Chemical Diversity Library for Multistage-Active Starting Points for Next-Generation Antimalarials” (ACS Infect Dis, 2020)
Out of some 69,000 compounds screened, about 8,600 (12%) showed an effect of 50% or more. The list comes from a sample in which strong results are over-represented; it also holds similar structures and randomly drawn compounds.

test system: Plasmodium berghei; assay: Screen against P. berghei liver stage (PbLuc), transformed with Luciferase, at 10uM; type: functional, HepG2; conditions: tested at 10 uM

Structure (SMILES) | INHIBITION [%]
O=C1CSC(C(F)(F)F)c2c(O)nn(C3CCCCC3)c2N1 (centres undefined) | 38.1
c1ccc(C[C@H]2CN(C3CCOCC3)CC[C@H]2OCC2CC2)cc1 | -54.1
Cc1cc(C)cc(Nc2nc(C)cc(=O)n2CC(=O)NC(C)C)c1 | 34.6
Cn1cc(C2=CCN(CCCOc3ccc(C(N)=O)cc3)CC2)cn1 | 53.9
CCn1c(N)nc2cc(C(=O)NCCCc3ccccn3)cnc21 | 11.8
CC(C)NC(=O)[C@@]12CCO[C@@H]1CCN(Cc1ccco1)C2 | 60.3
CCc1nnc2n1CCN(C(=O)CN(C)C1CC1)C2 | 51.1
CC(Cn1cccn1)NC(=O)NCc1ccc(OC2CCCC2)nc1 (centres undefined) | 54.4
CC(=O)N1CCN(CCNS(=O)(=O)c2ccc(C)c(F)c2)CC1 | -3.95
O=C(NC1CCC1)[C@H]1C[C@H]2CN(S(=O)(=O)c3ccccc3)C[C@@H]1O2 | 51.2
O=C(NCc1cccnc1N1CCCCC1)c1ccc2c(c1)OCO2 | -1.85
CN1CCC(Oc2ccc(-n3ccnc3-c3ccncc3)cc2)CC1 | 49.4
CCn1c(=O)n(CC)c2cc(S(N)(=O)=O)ccc21 | 29.1
O=C1NC2(CCN(c3ncccn3)CC2)CC1c1cccnc1 (centres undefined) | 17.1
Cc1ccc(CC(=O)N2CCCC(c3ccn[nH]3)C2)cn1 (centres undefined) | 22.965
CN(Cc1ccsc1)C(=O)c1ccc(S(=O)(=O)NC(C)(C)C)cc1 | -61.4
COC(=O)CCNC(=O)c1nc(NS(=O)(=O)c2ccccc2)sc1C | 32.2
CC(=O)NCC(=O)N1CCn2cc(CN3CCCCC3)nc2C1 | 68.8
O=C(Cc1ccsc1)N1CCCC(CNS(=O)(=O)Cc2ccccc2)C1 (centres undefined) | 34.6
CN(CC1(CO)CCOCC1)[C@@H]1c2ccccc2C2(CCNCC2)[C@H]1O | 21.55
COc1ccc(CC(=O)N2C[C@@H]3COC[C@]3(CN(C)C)C2)cc1 | 35.3
COc1ccc(CNC(=O)CCc2nnc3ccccn3c2=O)cc1 | 25.3

Structure (SMILES) | INHIBITION [%]
CSCCCN1CC[C@@]2(O)CCN(c3ncccn3)C[C@H]2C1 | 38.3
CCCc1nnc(NCCc2noc(C3CCCC3)n2)o1 | 22.5
CC(C)n1c(C(=O)N2CCCC2)nc2c1CCN(c1ncccn1)C2 | 33.4
COc1ccc(CN2CCSCC2)c(OC)c1 | 33.1
CCN(CC)C(=O)CN1CCC2(C=Cc3cc(Cl)c(C)cc3O2)CC1 | 78.9
Cc1nnc(Nc2cccc(C3CCN(Cc4ncc[nH]4)CC3)n2)s1 | -12.9
COc1cccc(OCc2cc(C(=O)NC[C@H]3CCCN3)n[nH]2)c1 | 25.4
CCCn1nc2c(cc1=O)CN(C(C)C(=O)Nc1nccs1)CC2 (centres undefined) | 29.4
CC(C)n1cc(CN2CCCN(C(=O)COC3CCCC3)CC2)cn1 | 45.7
O=C(CCC1CCN(Cc2ncc[nH]2)CC1)Nc1ccccc1Cl | 38.5
CNc1nc2cn(CCc3ccccc3)c(=O)c-2c[nH]1 | -32.1
CCOc1ccc(OCC)c(NCc2cc(C)on2)c1 | 71.2
O=C(C(CNCc1ccccn1)c1ccccc1)N1CCOCC1 (centres undefined) | -5.32
CCCN(CCc1ccccc1)c1ncnc2oc(C)nc12 | 25.4
Cc1nnc([C@@]23CCO[C@@H]2CCN(Cc2scnc2C)C3)o1 | 10.4
CC(C)c1noc(C(C)N2CCC(c3nc4ccccc4[nH]3)CC2)n1 (centres undefined) | 36.5
Cc1cc(N(C)Cc2cc(C)on2)n2nc(C)c(C)c2n1 | -45.4
COc1ccc2c(ccn2CCN)c1 | 34.7
Nc1ccnc(CNc2cc(F)ccc2OCC2CCCO2)n1 (centres undefined) | 54.4
COCCn1cc(NC(=O)NC(C)c2ccc(Cl)s2)cn1 (centres undefined) | -6.04
CCc1cnc(CNC(=O)N2CCCC(c3ncc[nH]3)C2)s1 (centres undefined) | 40.6
CC(NC(=O)N1CCN(c2ccccc2O)CC1)c1nncn1C (centres undefined) | -1.14

Structure (SMILES) | INHIBITION [%]
Cc1cccc(NC2CCN(C(=O)Nc3ccncc3)CC2)n1 | 16.8
O=c1ccncn1Cc1csc(C2CC2)n1 | 57.5
CCc1nc(C)c(-c2nccn2CC2CCN(C3CCCC3)CC2)[nH]1 | 22.5
Cc1cc2cc(CNC3CCN(S(C)(=O)=O)CC3)oc2cc1C | 49.6
CO[C@@H]1CCN(c2ncc(F)cn2)[C@@H]2CN(Cc3cccnc3)C[C@@H]21 | 31.4
Cc1nc(C2CCCN2CCCc2nc3ccccc3o2)no1 (centres undefined) | 21.6
CN(CC(=O)NC(C)(C)C)C(=O)C1CC(c2cccc(F)c2)=NO1 (centres undefined) | -29.1
Cc1ccc(Oc2c(F)cccc2OC[C@@H](N)CC(C)C)cc1 | 79.6
O=C1CO[C@@H]2CN(Cc3cccs3)C[C@H]2N1CC1CC1 | 24.5
CCOc1ccnc(N2CCN(C(=O)c3cc[nH]n3)CC2)n1 | -1.14
CCc1nc(CN2CCOC(CN(CC)c3cccnn3)C2)cs1 (centres undefined) | 57
Cc1ccc(NC(=O)N2CCN(Cc3ccccn3)CC2)cc1Cl | 42.1
CC(C)N1[C@H](CN2CCCC2)C[C@@H]2CN(C(=O)c3ccoc3)CC[C@@H]21 | 15.9
CS(=O)(=O)c1ccc(CNC2CCCN(c3cccnn3)C2)cc1 (centres undefined) | 39.5
Cc1ccc(C(=O)NC2CC2)c(-n2cnnn2)c1C | 28.6
CN(Cc1ccncc1)CC1CCCN(CCc2ccc(Cl)cc2)C1 (centres undefined) | 65.9
O=C(c1ccc(Cl)cc1)N1CCc2nc(C(=O)N3CCCC3)sc2CC1 | -29.3
CCN(CC1CCCO1)C(=O)NCCNC(=O)c1ccccc1F (centres undefined) | 34.5
Cc1nn(CCc2nnc(NCC(C)C)s2)c(C)c1Br | 7.38
CC(C)N1CCC(C(=O)N2CCN(c3cccc(C(=O)O)c3)CC2)CC1 | 43.9
CCn1nc(C)c(CN(CCCOC)Cc2ccccn2)c1C | 41.5
CC(=O)Nc1ncc(S(=O)(=O)N2CCCC(C)C2)s1 (centres undefined) | 40.2

Structure (SMILES) | INHIBITION [%]
Cc1cc(C(=O)NCc2cc(C)oc2C)no1 | -13
COc1ccc(-c2ccnc(N)c2)c(OC)c1 | -10.5
CCCN1CCC(c2nc3ccc(-c4ccccc4)cn3n2)CC1 | 54.8
CC(=O)N1CCN(C(=O)CCNc2snc(Cl)c2C#N)CC1 | -27
CCCOCCNc1nc2c(s1)c(C)nn2C | -18.6
O=C1COC2(CCN(S(=O)(=O)C3CC3)CC2)CN1c1ccsc1 | 3.25
COCc1nc2cc(NCc3scnc3C)ccc2o1 | 70.5
CC(C)(C)N1CC(C(=O)N2CC(Oc3ccc(F)cc3)C2)CC1=O (centres undefined) | 18.5
O=c1cc(CN2CCCC2)nc2n1CCCN(S(=O)(=O)C1CC1)C2 | 29.5
C[C@@]1(O)CCN(Cc2cc[nH]n2)C[C@H]1Oc1cccc(F)c1 | 66.4
Cc1ncsc1CNC(=O)NCC1(c2ccc3c(c2)OCO3)CC1 | 70.2
CN1C[C@@H]2CN(C(=O)NCc3cccc(F)c3)CCC[C@]2(C(=O)O)C1 | -10.5
CCOCC1CN(Cc2cnn(C)c2)Cc2ncn(CC3CC3)c21 (centres undefined) | 33
CCOCC1CN(Cc2cnn(C)c2)Cc2c1cnn2CC (centres undefined) | 53.2
Cc1csc(C(C#N)C(=O)Nc2ccccc2)n1 (centres undefined) | 8.08
O=C(CN1CCCC(O)C1)NC(=O)NCc1cccs1 (centres undefined) | 43.4
O=C(NCc1ccncc1)Nc1cc(C(F)(F)F)c[nH]c1=O | 11.083
CN(Cc1cccc(-n2cccn2)c1)C(=O)c1ccnc(N)c1 | 21.2
CCc1ncc(CN2CCC(O)(c3ccccc3F)CC2)cn1 | 18.2
CCC[C@H]1CN(Cc2cc(C)no2)C[C@@H]1NC(=O)C1(COC)CCC1 | 59.3
CCCNC(=O)COc1cc(C)c2c(C)nn(-c3ccccc3)c2n1 | 31.3
CC(C)COCC1CN(Cc2ccoc2)Cc2ncn(C)c21 (centres undefined) | 9.51

Structure (SMILES) | INHIBITION [%]
COCCN(C)c1cnn(C)c(=O)c1Br | 17.5
CCOCC1CN(Cc2ccoc2)Cc2nn(CC3CC3)cc21 (centres undefined) | -19.4
Cc1cc(-n2cncn2)n2ncnc2n1 | 47.1
CC1=Nc2c(c(=O)[nH]n2C(C)C)C(c2ccc3c(c2)OCCO3)S1 (centres undefined) | -14.1
O=C(COCC1CC1)Nc1ncccc1I | -2.98
Cc1cn2c(n1)CCC(NC(=O)c1ccc(S(C)(=O)=O)o1)C2 (centres undefined) | 42.3
O=C(COCC(F)(F)C(F)F)N1CCC2(CCCN(CC3CC3)C2=O)C1 (centres undefined) | 27.8
COc1ccc(NC(=O)c2ccccc2NCc2ncnn2C)cc1 | 47.4
CNC(=O)CCCNCc1c(C)nn(CC(C)C)c1N(C)C | 53.3
Cc1cc(NC(=O)CN2CCc3c(nc(C(C)C)n3C)C2)n(C)n1 | 36
CC(C)Nc1cccc(CC2CCN(S(C)(=O)=O)CC2)n1 | 41.2
COc1ccc(N(C(=O)Cc2ccc(C)nc2)C(C)C)cc1F | -75
O=C(NCc1ccnc(OCC(F)(F)F)c1)NCC1COCCO1 (centres undefined) | 4.12
CCNC(=O)[C@@H]1C[C@H](N)CN1C(=O)C1(c2ccc(OC)cc2)CCCC1 | -12.7
CN(Cc1n[nH]c2c1CCC2)C(=O)c1cccc(CCC(C)(C)O)c1 | 68.5
COCCC(=O)N1CCC2(CCN(Cc3cccc(F)c3)C2)C1 (centres undefined) | 57.9
CC(=O)N1[C@H](CN(C)C)C[C@@H]2CN(c3ncc(F)cn3)CC[C@@H]21 | -0.804
COc1ccc(COCC(O)CNC(=O)c2cc(C)cc(C)c2)cc1 (centres undefined) | 17.7
CCC(C(=O)N(C)Cc1cc(C2CC2)[nH]n1)n1cccn1 (centres undefined) | -33.5
CC(=O)N1CCC(c2c(CN(C)C)cnc3cc(C)nn23)CC1 | -0.8
Cc1ccc(-n2cc(C)cn2)c(NC(=O)NC2(C)CCOC2)c1 (centres undefined) | 56.3
